Read-out in assay [1]: Tissue Factor, F3 (gene 2152)
The experiment in a line: BSK_CASM3C_TissueFactor: BioMAP Diversity Plus: CASM3C Assay for Tissue Factor Biomarker Activity (AID 2283052).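 Also: cell surface tissue factor protein level read by ELISA.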 Particulars: primary human coronary artery smooth muscle cells; actives raise or lower the signal.

Read-out in assay [2]: Interferon-gamma inducible Protein 10 (IP10), CXCL10 (gene 3627)
The experiment in a line: BSK_hDFCGF_IP10: BioMAP Diversity Plus: hDFCGF Assay for Interferon-gamma inducible Protein 10 (IP10) Biomarker Activity (AID 2283053). Particulars: primary human foreskin fibroblasts; actives raise or lower the signal. The method, boiled down: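 Human foreskin fibroblast primary cells (hDFCGF system) were dosed with chemical and assayed at 24 h; IP-10 measured by ELISA. Activity fitted bidirectionally relative to DMSO negative control as baseline.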

Read-out in assay [3]: Urokinase-type plasminogen activator receptor (uPAR), PLAUR (gene 5329)
Nature of the assay: BSK_CASM3C_uPAR: BioMAP Diversity Plus: CASM3C Assay for Urokinase-type plasminogen activator receptor (uPAR) Biomarker Activity (AID 2283054).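 Also: cell-surface uPAR protein level quantified by ELISA.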 Particulars: primary human coronary artery smooth muscle cells; actives raise or lower the signal.

Read-out in assay [4]: Vascular cell adhesion molecule 1 (VCAM1), VCAM1 (gene 7412)
Nature of the assay: BSK_CASM3C_VCAM1: BioMAP Diversity Plus: CASM3C Assay for Vascular cell adhesion molecule 1 (VCAM1) Biomarker Activity (AID 2283055).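 Also: VCAM-1 protein level quantified by ELISA on the cells.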 Particulars: primary human coronary artery smooth muscle cells; actives raise or lower the signal.

Read-out in assay [5]: Collagen III, COL3A1 (gene 1281)
The experiment in a line: BSK_hDFCGF_CollagenIII: BioMAP Diversity Plus: hDFCGF Assay for Collagen III Biomarker Activity (AID 2283056). Particulars: primary human foreskin fibroblasts; actives raise or lower the signal. The method, boiled down:
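hDFCGF primary human dermal fibroblasts; 24 h chemical exposure; collagen III by ELISA; bidirectional curve fit vs DMSO baseline (gain or loss of signal).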

Read-out in assay [6]: Epidermal growth factor receptor (EGFR), EGFR (gene 1956)
The experiment in a line: BSK_hDFCGF_EGFR: BioMAP Diversity Plus: hDFCGF Assay for Epidermal growth factor receptor (EGFR) Biomarker Activity (AID 2283057). Particulars: primary human foreskin fibroblasts; actives raise or lower the signal. The essentials: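 Primary human foreskin fibroblasts were exposed to compound for 24 h, after which cell-surface EGFR was quantified by ELISA. Activity was fitted bidirectionally against the DMSO negative control as baseline.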

Read-out in assay [7]: Interleukin-8 (IL8), CXCL8 (gene 3576)
The experiment in a line: BSK_hDFCGF_IL8: BioMAP Diversity Plus: hDFCGF Assay for Interleukin-8 (IL8) Biomarker Activity (AID 2283058). Particulars: primary human foreskin fibroblasts; actives raise or lower the signal. The essentials:
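ELISA read-out of IL-8 from primary human foreskin fibroblast cultures taken 24 h after dosing; values are bidirectional fits relative to DMSO vehicle.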

Assay [8] in a line: BSK_hDFCGF_Proliferation: Cell Proliferation Assessment in the BioMAP Diversity Plus: hDFCGF Assay (AID 2283059).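 Also: curves fitted for both rise and fall of signal versus DMSO baseline.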 Particulars: primary human foreskin fibroblasts. The essentials: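 Primary human foreskin fibroblasts, sub-confluent; […]; 10% TCA fix, 0.1% SRB stain, A560 total protein. Gain/loss fitted bidirectionally vs DMSO control.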
Read-out in assay [9]: Macrophage colony-stimulating factor (MCSF), CSF1 (gene 1435)
Nature of the assay: BSK_hDFCGF_MCSF: BioMAP Diversity Plus: hDFCGF Assay for Macrophage colony-stimulating factor (MCSF) Biomarker Activity (AID 2283060). Particulars: primary human foreskin fibroblasts; actives raise or lower the signal. The method, boiled down: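 ELISA read-out of M-CSF in human dermal foreskin fibroblast cultures, 24 h after chemical dosing; gain or loss of signal fitted bidirectionally relative to DMSO baseline.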

Assay [10] in a line: BSK_hDFCGF_SRB: Viability Assessment in the BioMAP Diversity Plus: hDFCGF Assay (AID 2283061).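 Also: cells exposed to compound for 24 h before the read.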 Particulars: primary human foreskin fibroblasts. The method, boiled down:
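Primary human foreskin fibroblasts; 24 h post-dose; fixed 10% TCA, stained 0.1% SRB, A560 read; total protein as overt cytotoxicity measure; curves fit bidirectionally vs DMSO control.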

Read-out in assay [11]: Monokine induced gamma interferon (MIG), CXCL9 (gene 4283)
Nature of the assay: BSK_hDFCGF_MIG: BioMAP Diversity Plus: hDFCGF Assay for Monokine induced gamma interferon (MIG) Biomarker Activity (AID 2283063). Particulars: primary human foreskin fibroblasts; actives raise or lower the signal. The method, boiled down:
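Fibroblasts (human foreskin, primary) dosed, 24 h, MIG by ELISA; fit bidirectional vs DMSO.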

Read-out in assay [12]: Vascular cell adhesion molecule 1 (VCAM1), VCAM1 (gene 7412)
Nature of the assay: BSK_hDFCGF_VCAM1: BioMAP Diversity Plus: hDFCGF Assay for Vascular cell adhesion molecule 1 (VCAM1) Biomarker Activity (AID 2283065).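 As to AC50: VCAM-1 protein level quantified by ELISA after 24 h chemical exposure.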 Particulars: primary human foreskin fibroblasts; actives raise or lower the signal. The essentials:
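ELISA read-out of VCAM-1 on human skin fibroblasts, 24 h post-dose; gain or loss of signal fitted bidirectionally against DMSO baseline.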

Read-out in assay [13]: Plasminogen activator inhibitor-1 (PAI1), SERPINE1 (gene 5054)
The experiment in a line: BSK_hDFCGF_PAI1: BioMAP Diversity Plus: hDFCGF Assay for Plasminogen activator inhibitor-1 (PAI1) Biomarker Activity (AID 2283066). Particulars: primary human foreskin fibroblasts; actives raise or lower the signal. The method, boiled down:
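Human foreskin fibroblasts in the hDFCGF system were dosed with compound for 24 h; PAI-1 was quantified by ELISA. Bidirectional curve fitting used DMSO as negative control and baseline.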

Read-out in assay [14]: Intercellular Adhesion Molecule 1 (ICAM1), ICAM1 (gene 3383)
The experiment in a line: BSK_KF3CT_ICAM1: BioMAP Diversity Plus: KF3CT Assay for Intercellular Adhesion Molecule 1 (ICAM1) Biomarker Activity (AID 2283067). Particulars: primary human keratinocytes with fibroblasts; actives raise or lower the signal. The method, boiled down:
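ELISA readout of ICAM-1; KF3CT human skin co-culture (keratinocytes + foreskin fibroblasts), 24 h post-dose; gain/loss fit vs DMSO baseline.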

Read-out in assay [15]: Interferon-gamma inducible Protein 10 (IP10), CXCL10 (gene 3627)
The experiment in a line: BSK_KF3CT_IP10: BioMAP Diversity Plus: KF3CT Assay for Interferon-gamma inducible Protein 10 (IP10) Biomarker Activity (AID 2283068). Particulars: primary human keratinocytes with fibroblasts; actives raise or lower the signal. The essentials:
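In a primary skin co-culture of keratinocytes and fibroblasts, IP-10 is quantified by ELISA at 24 h after dosing. SRB staining of parallel wells monitors overt toxicity. Curves are fitted both directions against DMSO.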

Assay [16] in a line: BSK_KF3CT_SRB: Viability Assessment in the BioMAP Diversity Plus: KF3CT Assay (AID 2283069).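 Also: total protein by sulforhodamine B staining as a cytotoxicity measure; read 24 h after compound addition.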 Particulars: primary human keratinocytes with fibroblasts. The essentials: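 Human keratinocyte and foreskin fibroblast co-culture exposed to chemical for 24 h. Total protein measured in parallel cultures by 0.1% sulforhodamine B staining after 10% TCA fixation, read at 560 nm; bidirectional fit relative to DMSO.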

Read-out in assay [17]: Interleukin-1 alpha (IL1a), IL1A (gene 3552)
Nature of the assay: BSK_KF3CT_IL1a: BioMAP Diversity Plus: KF3CT Assay for Interleukin-1 alpha (IL1a) Biomarker Activity (AID 2283070). Particulars: primary human keratinocytes with fibroblasts; actives raise or lower the signal. The method, boiled down: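 Primary human keratinocyte plus foreskin fibroblast co-culture, dosed and measured at 24 h in 96-well plates. IL-1a level quantified by ELISA; bidirectional fit relative to DMSO.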

Read-out in assay [18]: TIMP metallopeptidase inhibitor 2 (TIMP2), TIMP2 (gene 7077)
Nature of the assay: BSK_KF3CT_TIMP2: BioMAP Diversity Plus: KF3CT Assay for TIMP metallopeptidase inhibitor 2 (TIMP2) Biomarker Activity (AID 2283071). Particulars: primary human keratinocytes with fibroblasts; actives raise or lower the signal. The essentials: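 Human primary keratinocyte/foreskin fibroblast co-culture dosed with chemical and sampled at 24 h. TIMP-2 levels quantified by ELISA; bidirectional fitting against DMSO negative control as baseline.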

Read-out in assay [19]: Matrix Metallopeptidase 1 (MMP1), MMP1 (gene 4312)
Nature of the assay: BSK_hDFCGF_MMP1: BioMAP Diversity Plus: hDFCGF Assay for Matrix Metallopeptidase 1 (MMP1) Biomarker Activity (AID 2283064). Particulars: primary human foreskin fibroblasts; actives raise or lower the signal. The method, boiled down:
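Primary human foreskin fibroblasts exposed to chemicals for 24 h; MMP1 measured by ELISA. Cytotoxicity tracked by SRB staining in parallel cultures; bidirectional fit relative to DMSO.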

Read-out in assay [20]: TIMP metallopeptidase inhibitor 1 (TIMP1), TIMP1 (gene 7076)
Nature of the assay: BSK_hDFCGF_TIMP1: BioMAP Diversity Plus: hDFCGF Assay for TIMP metallopeptidase inhibitor 1 (TIMP1) Biomarker Activity (AID 2283062). Particulars: primary human foreskin fibroblasts; actives raise or lower the signal. The essentials:
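ELISA readout of TIMP-1 from human dermal foreskin fibroblast cultures 24 h post-dosing. Curves were fitted in both directions against DMSO baseline, with SRB total-protein staining in parallel cultures as a cytotoxicity check.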

Active and inactive are the calls of the source. The calls were made as follows: active = hit-call score of the fitted dose curve at least 0.9, where 1 is the maximum; inactive = score below 0.9.

For orientation: AC50 means the midpoint of the concentration-response curve, whichever way the signal moves. As to `CC(C)(C)c1cc(C(C)(C)C)c(O)c(C(C)(C)C)c1`, the outcome in [1], in assay [3], in [4], in [6], in assay [14] and in assay [16] was inactive. Also, the result in assay [17] and in assay [18] was inactive. For the same compound, the AC50 in [2] was 32.8 µM (active); in [5], 29.3 µM (active); in assay [7] it was 31.5 µM (active); in assay [8] it was 10.8 µM (active); in assay [9], 31.5 µM (active); in assay [10] it was 32 µM (active). Moreover, the AC50 is 33.5 µM (active) in assay [11], 31.5 µM (active) in [12], 32.2 µM (active) in assay [13] and 32.8 µM (active) in assay [15].

Turning to `CCCCCCC(=O)O`, the result in assay [1], in assay [2], in [3], in [4], in assay [5] and in assay [6] was inactive. Also, the outcome in [7], in assay [8], in assay [9], in assay [10], in [11] and in assay [19] was inactive. The outcome in [12], in [13], in assay [14], in assay [15], in [17] and in assay [18] was inactive.

In the case of `c1ccc2c(c1)ccc1ccccc12`, the outcome in [1], in assay [2], in assay [3], in [4], in assay [5] and in assay [6] was inactive. The outcome in assay [7], in assay [8], in assay [9], in assay [10], in assay [11] and in [19] was inactive. Also, the outcome in [12], in assay [13], in [14], in assay [15], in assay [16] and in assay [17] was inactive. In assay [18], the outcome was inactive.

With `Cc1cc(C)c(O)c(C)c1`, the result in [1], in assay [2], in [3], in [4], in [5] and in [6] was inactive. For the same compound, the outcome in assay [7], in assay [8], in assay [9], in assay [10], in assay [11] and in [12] was inactive. Also, the result in [13], in assay [14], in assay [15], in assay [16], in assay [17] and in assay [18] was inactive.

Consider `N#C[C@@H]1CC(F)(F)CN1C(=O)CNC1CC2CCC(C1)N2c1ncccn1` (stereo partly drawn), for which the outcome in assay [1], in assay [2], in [3], in assay [4], in assay [5] and in assay [6] was inactive. Besides, the outcome in assay [7], in assay [8], in [9], in [10], in [11] and in assay [12] was inactive. Also, the result in assay [13], in [14], in assay [15], in assay [16], in [17] and in [18] was inactive.

As for `ClC1=C(Cl)C(Cl)(Cl)C(Cl)=C1Cl`, the concentration at half-maximal activity (AC50) in [1] is 1.92 µM (active); in assay [2], 9.62 µM (active); in [3] it was 6.99 µM (active); in assay [4] it was 5.1 µM (active); in assay [5], 14 µM (active); in assay [7] it was 17 µM (active). For the same compound, the AC50 in [8] is 4.2 µM (active); in assay [9] it was 9.09 µM (active); in assay [10], 12.8 µM (active); in assay [20], 12.4 µM (active); in assay [11], 13.6 µM (active); in [12] it was 6.75 µM (active). For the same compound, the AC50 in assay [13] is 8.9 µM (active); in assay [14], 9.94 µM (active); in [15] it was 8.82 µM (active); in assay [16], 7.42 µM (active); in assay [17], 7.98 µM (active); in [18], 11.8 µM (active). The result in [6] was inactive.

Take `Oc1cc2ccccc2c2ccccc12`: the AC50 was 10.5 µM (active) in assay [1]; 2 µM (active) in assay [2]; 11.2 µM (active) in [3]; 8.3 µM (active) in assay [4]; 1.9 µM (active) in assay [5]; 3.94 µM (active) in assay [7]. For the same compound, the concentration at half-maximal activity (AC50) in [8] was 1.56 µM (active); in assay [9], 2.72 µM (active); in [10], 3.24 µM (active); in assay [11] it was 2.78 µM (active); in assay [12] it was 2.07 µM (active); in assay [13], 2.4 µM (active). Further, the half-maximal activity concentration (AC50) is 6.96 µM (active) in [14], 7.34 µM (active) in assay [15], 6 µM (active) in assay [17] and 7.99 µM (active) in assay [18]. Besides, the outcome in [6] and in assay [16] was inactive.

These data come from PubChem BioAssay (EPA / NIEHS).
